Experimental findings from PubChem BioAssay (NCI) are described below.

The panel holds about 83,000 compounds, 20% with a hit somewhere; the sample as a whole holds those more often.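 Method: cells in 96-well plates; compound added at one concentration; 48 h incubation; percent growth measured; values under 10 scored active.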 Activity calls are given as the source filed them.

The test system of this experiment is HCT-116 colon. The experiment in a line: NCI-60 one-dose screen, 48 h (100 = growth as untreated, 0 = no growth, -100 = all killed). As to conditions: 10 µM unless noted. As for the experimental part:
Growth inhibition of the HCT-116 human tumor cell line is measured as a screen for anti-cancer activity. Cells are grown in 96 well plates and exposed to the test compound for 48 hours. Compounds are tested at a single concentration, which is 10^-5 M for most compounds. The reported endpoint is percent growth (GI% or GIPRCNT), where numbers from 0 - 100% represent growth inhibition, and numbers from -100% - 0 represent cell death. For example, a value of 40 represents 60% growth inhibition. A value of 0 means no net growth occurred over the course of the experiment. A value of -40 indicates 40% of cells at the beginning of the experiment died by the end of the experiment. A value of -100 means all cells are dead at the end of the experiment.
NCI-60 Human Tumor Cell Lines Screen was performed using the standard one-dose NCI protocol, which is described in more detail at https://dtp.cancer.gov/discovery_development/nci-60/default.htm.
Compounds with GIPRCNT values below 10 were considered active. Activity score was based on GIPRCNT using the following formula: […]
Score is 0 for GIPRCNT values of 100 or above, 50 for GIPRCNT values of 0, and 100 for GIPRCNT values of -100.
As to `O=C(c1ccc(F)c(F)c1Nc1ccc(I)cc1F)N1CC(O)([C@@H]2CCCCN2)C1`, the growth was 5.24% (active).

`O=C(c1c(F)ccc(NS(=O)(=O)N2CC[C@@H](F)C2)c1F)c1c[nH]c2ncc(-c3cnc(C4CC4)nc3)cc12`: the growth is 30.8% (inactive).

`Cn1cnc(-c2cc3nccc(Oc4ccc(NC(=S)NC(=O)Cc5ccccc5)cc4F)c3s2)c1`: the growth was 78.8% (inactive).

Regarding `COc1cc2c(cc1OCCCCN1CCN(CC(=O)Nc3ccc(Cl)cc3C(=O)c3ccccc3Cl)CC1)N=CC1CCCN1C2=O` (stereo not given), the growth was -66.2% (active).

Turning to `Cc1cccc(C)c1N1C(c2ccccc2)=NNC12C=CC(=O)c1c(O)cccc12` (stereo not given), the growth was 45.3% (inactive).

Take `O=C(Nc1nc2cccc(-c3ccc(CN4CCS(=O)(=O)CC4)cc3)n2n1)C1CC1`: the growth is 44.3% (inactive).

On to `COC1CCC(N2C(=O)CNc3ncc(-c4ccc(C(C)(C)O)nc4)nc32)CC1` (stereo not given), for which the growth was 11.4% (inactive).

`CC(C)(C)OC(=O)N1CCC(O)[C@@H](O[Si](c2ccccc2)(c2ccccc2)C(C)(C)C)[C@H]1/C=C/c1ccccc1` (stereo not given in full): the growth is 24.9% (inactive).

For the compound `COc1cc2ncnc3c2cc1OCCCCCN(C)Cc1ccc(Br)cc1N3`, the growth is 33.2% (inactive).

Consider `Cc1cc2c(-c3nc4ccccn4c3N)c(O)c(O)cc2c(O)c1-c1c(C)cc2c(-c3nc4ccccn4c3N)c(O)c(O)cc2c1O`, for which the growth was 9.9% (active).

Regarding `COc1ccc(C2CC(=O)c3c(O)c(OC)c(OC)c(OC)c3O2)cc1O` (stereo not given), the growth is 7.57% (active).

On to `Cc1csc(-c2nnc(Nc3ccc(Oc4ncccc4-c4ccnc(N)n4)cc3)c3ccccc23)c1`, for which the growth is 22.1% (inactive).

As for `O=C(Cc1ccc(/C=C/C(=O)c2ncc[nH]2)cc1)Nc1ccc(S(F)(F)(F)(F)F)cc1`, the growth was -73.6% (active).

On to `COc1ccc(-c2ccc3c(N4CCOC[C@@H]4C)nc(N4CCOC[C@@H]4C)nc3n2)cc1CO`, for which the growth is 21.9% (inactive).

Regarding `COc1cc2cc(NCc3ccc(Cl)cc3)nc(C)c2cc1OC`, the growth was 8.8% (active).

Consider `c1cc(OCCN2CCCCC2)cc(-c2n[nH]c3ccc(-c4ncn[nH]4)cc23)c1`, for which the growth is 28.7% (inactive).

With `COC(=O)C1CCc2sc3ncnc(Nc4cn[nH]c4C(=O)Nc4ccc(CN5CCN(C)CC5)cc4)c3c21` (stereo not given), the growth was 3.34% (active).

As to `CN(C[C@@H]1COCCO1)S(=O)(=O)Nc1ccc2ccc3ncc(-c4cnn(C)c4)cc3c(=O)c2c1`, the growth is 24.1% (inactive).

For `CSC1=C(N)C(=O)c2[nH]cc(CO)c2C1=N`, the growth is -86.7% (active).

Regarding `O=C(O)C1(Cc2cccc(Nc3nccs3)n2)CCC(Oc2cccc(Cl)c2F)CC1` (stereo not given), the growth was 45% (inactive).

For `COc1cc2c(Oc3ccc4[nH]c(C)cc4c3F)ncnc2cc1OCCCN1CCCC1`, the growth was 89.3% (inactive).

On to `CCNC(=O)C#Cc1ccc2c(C(=Nc3ccc(CN(C)C)cc3)c3ccccc3)c(O)[nH]c2c1`, for which the growth is -16.2% (active).

As to `COc1ccc2c(CCCc3ccc(Cl)cc3Cl)c3[n+](cc2c1OC)CCc1cc2c(cc1-3)OCO2`, the growth was -11.6% (active).

With `CCN1CCN(CCCN(C[C@H]2Cc3ccccc3CN2)[C@H]2CCCc3cccnc32)CC1`, the growth was 76.4% (inactive).

For `CCN(CC)C(=O)C[N+](C)(C)CCOC(c1ccccc1)c1ccccc1`, the growth is 99.4% (inactive).

In the case of `Cn1cnc2c(F)c(Nc3ccc(Br)cc3F)c(C(=O)NOCCO)cc21`, the growth was 19% (inactive).

`CN1CCN(CCOc2cc(OC3CCOCC3)c3c(Nc4c(Cl)ccc5c4OCO5)ncnc3c2)CC1`: the growth was 35.3% (inactive).

With `CN(C)C[C@@H]1CCn2cc(c3ccccc32)C2=C(C(=O)NC2=O)c2cn(c3ccccc23)CCO1`, the growth is -69.4% (active).

Consider `O=c1nc2c(-c3nc4ccccc4s3)n[nH]n2c2sc3c(c12)CCCC3`, for which the growth was 89.1% (inactive).

On to `CN1CCN(c2ccc(OC(F)(F)F)c(Nc3ncc4c(n3)-c3c(c(C(N)=O)nn3CCO)CC4)c2)CC1`, for which the growth was 9.89% (active).

Regarding `Cc1cc(C2(c3ccc(O)c(C)c3)OS(=O)(=O)c3ccccc32)ccc1O`, the growth is 104% (inactive).

In the case of `COc1ccc(C2OC(c3cc(-c4cc5ccccc5o4)nn3-c3ccccc3)=NN2C(C)=O)cc1` (stereo not given), the growth was 88.6% (inactive).

On to `C=CC(=O)N(C)[C@H]1C[C@H]2OC(C)(C1OC)n1c3ccccc3c3c4c(c5c6ccccc6n2c5c31)C(=O)NC4` (stereo not given in full), for which the growth is -48.4% (active).

As to `Cn1c(=O)c(F)c(Nc2ccc(I)cc2F)c2c(=O)n(C[C@@H](O)CO)cnc21`, the growth was 9.17% (active).

For the compound `Nc1nc(=S)c2ncn(C3OC(COC(=O)c4ccc(Cl)cc4)C(OC(=O)c4ccc(Cl)cc4)C3OC(=O)c3ccc(Cl)cc3)c2[nH]1` (stereo not given), the growth is 76% (inactive).

For the compound `Cc1cc2c3c(cccc3c1)C(=O)c1ccccc1-2`, the growth was 96.1% (inactive).

On to `CC[n+]1c(/C=C/C=C2\N(C)c3ccccc3C2(C)C)sc2ccccc21`, for which the growth is 7.25% (active).

For the compound `O=S1(=O)OC(c2cc(Cl)c(O)c(Br)c2)(c2cc(Cl)c(O)c(Br)c2)c2ccccc21`, the growth is 96.7% (inactive).

As for `CC12O[C@H](C[C@@H](OC(=O)CCC(=O)O)[C@H]1O)n1c3ccccc3c3c4c(c5c6ccccc6n2c5c31)C(=O)NC4=O`, the growth is 35.6% (inactive).

For `COC[C@@H](C)n1c(C2CCOCC2)nc2c1C1C=C(OC)C(c3c(C)noc3C)=CC1N=C2` (stereo not given in full), the growth is 53.4% (inactive).
